In PubChem BioAssay one finds composite z-score, composite Z-score and z-score data, which are given here for five compounds.

Activity calls are given as the source filed them.

The target in one assay is Albumin (Bos taurus) (UniProt P02769). Description: compounds binding labelled BSA control protein – biochemical, small-molecule microarray, Alexa647 label, 635/667 nm fluorescence, artefact control for SMM control protein annotation, profiling panel (AID 1118).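 Further: score merges 667 nm emission intensity and signal-to-noise per printed compound spot.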 As to conditions: BSA-A647 binding, fluorescence 635 nm, higher = more signal.
A short description of assay [1]: probe aXIP binding to arrayed compounds – biochemical, NeuroSMM set, 635/667 nm fluorescence, primary screen (AID 1119).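 Further: probe is the protein aXip251-270 applied at 1 µg/mL to compound-printed slides; binding of probe to printed compounds measured as 667 nm fluorescence plus signal to noise.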 The conditions noted are these: small-molecule microarray, higher = more signal, called active from +8 up or from −8 down.
Assay [2] in a line: probe aNOTCH3 binding on compound microarray – biochemical, small-molecule microarray, 635/667 nm fluorescence, primary screen (AID 1120).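 Further: probe is a biotin-tagged antibody raised against NOTCH3 rather than NOTCH3 protein; score merges spot fluorescence near 667 nm with spot signal to noise.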 As to conditions: higher = more signal.
Assay [3] in a line: probe aNOTCH2 binding on compound microarray – biochemical, small-molecule microarray, 635/667 nm fluorescence, primary screen (AID 1121).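 Further: score merges feature fluorescence read at 667 nm with its signal to noise.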 As to conditions: higher = more signal.
The target in assay [4] is Carbonic anhydrase 2 (Homo sapiens) (UniProt P00918). Description: compounds binding carbonic anhydrase 2 – biochemical, small-molecule microarray, Alexa647-labelled CAII, profiling panel (AID 1122). As to conditions: CAII-A647 binding fluorescence, higher = more signal.
A short description of assay [5]: COS7 lysate on small-molecule microarray, probe aHis, 635 nm (AID 1123).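 Further: z-score combines 667nm fluorescence intensity with signal-to-noise per printed compound spot.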 The conditions noted are these: COS7 cell lysate, fluorescence, higher = more signal.
Assay [6] can be described thus: probe aLAP1 signal on lysate-treated microarray – cell lysate, small-molecule microarray, COS7 lysate, primary screen (AID 1124).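 Further: lysate comes from COS7 cells expressing LAP1 and is applied at 0.3 µg/mL; score merges spot fluorescence near 667 nm with signal-to-noise over triplicate slides.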 As to conditions: probe aLAP1, fluorescence, higher = more signal.
In a further assay the test system is Sam68 (KHDRBS1). Description: compounds binding KHDRBS1 protein – biochemical, small-molecule microarray, 635 nm fluorescence, primary screen (AID 1125).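 Further: score merges 667 nm channel intensity with signal to noise over triplicate slides.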 As to conditions: higher = more signal.
The test system of assay [7] is Chordin-like protein 2 (CHRDL2). Description: compounds binding chordin-like 2 – biochemical, small-molecule microarray, 635 nm fluorescence, primary screen (AID 1126).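 Further: printed compound slides probed with Chrdl2 protein at 4 µg/mL for 1 h at 4 C; score merges 667 nm emission intensity with signal to noise over three replicate slides.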 As to conditions: fluorescence 635 nm, higher = more signal.
The target in assay [8] is Concanavalin-A (Canavalia ensiformis) (UniProt P02866). Description: compounds binding concanavalin A lectin – biochemical, small-molecule microarray, Alexa647 label, 635 nm, artefact control for SMM control protein annotation, primary screen (AID 1127).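 Further: z combines 667 nm emission intensity with signal-to-noise across three replicate slides.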 As to conditions: ConA-A647 binding fluorescence, higher = more signal.
Assay [9] in a line: compounds binding Alexa647 anti-His antibody – biochemical, small-molecule microarray, 635 nm fluorescence, artefact control for SMM control protein annotation, primary screen (AID 1128).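 Further: score merges feature fluorescence with signal-to-noise for each printed compound spot.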 As to conditions: higher = more signal.
The test system of assay [10] is Human papillomavirus type 1a E7 protein (residues 1-88). Description: HPV1a E7 small-molecule binders, primary screen, biochemical, small-molecule microarray, residues 1-88, 635 nm (AID 1129). As to conditions: small-molecule microarray binding, fluorescence 635 nm; higher = more signal.
Assay [11] deals with Focal adhesion kinase 1 (Homo sapiens) (UniProt Q05397). Description: PTK2 protein binding on printed compound slides – biochemical, small-molecule microarray, 635/667 nm fluorescence, BSA, DTT, primary screen (AID 1130).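 Further: composite of spot emission at 667 nm and signal to noise over triplicate slides.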 The conditions noted are these: 635 nm fluorescence, higher = more signal.
Assay [12] concerns Fibrinogen (Alexa647-labelled). Description: Alexa647-fibrinogen binding to printed small molecules – biochemical, small-molecule microarray, 635/667 nm fluorescence, artefact control for SMM control-protein annotation, profiling panel (AID 1131).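 Further: z-score merges 667 nm fluorescence with per-spot signal-to-noise over triplicate slides.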 The conditions noted are these: fibrinogen-A647 binding fluorescence, higher = more signal.
Assay [13] has as its target Follistatin (Homo sapiens) (UniProt P19883). Description: FST protein binding to printed compounds – biochemical, small-molecule microarray, 635/667 nm fluorescence, primary screen (AID 1132). The conditions noted are these: 635 nm fluorescence, higher = more signal.
Assay [14] concerns the target Fibroblast growth factor 2 (Homo sapiens) (UniProt P09038). The assay can be described thus: basic fibroblast growth factor binding to printed compounds – biochemical, small-molecule microarray, 635/667 nm fluorescence, primary screen (AID 1133). As to conditions: FGF2, fluorescence 635/667, higher = more signal.
A short description of assay [15]: JC-1 mitochondrial potential readout, lung cancer cells – cell-based, A549, JC-1 fluorescence, basal, 24 h, 100 nL, profiling panel (AID 1138).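 Further: A549 lung adenocarcinoma cells under basal conditions with no added stimulus; test concentration not given here.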 The conditions noted are these: higher = more signal.
Another assay relates to Lefty1. The assay can be described thus: Lefty1 protein binding to printed compounds – biochemical, small-molecule microarray, 635/667 nm fluorescence, primary screen (AID 1139). The conditions noted are these: fluorescence 635/667, higher = more signal.
Assay [16] relates to wheat germ agglutinin (Triticum aestivum), Alexa647-labelled. Description: Alexa647-WGA lectin binding to printed small molecules – biochemical, small-molecule microarray, 635/667 nm fluorescence, artefact control for SMM control-protein annotation, profiling panel (AID 1140).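 Further: score merges 667 nm feature emission with signal to noise over triplicate slides.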 The conditions noted are these: WGA-A647 binding, 635 nm fluorescence, higher = more signal.
In assay [17] the target is Luciferin 4-monooxygenase (Photinus pyralis) (UniProt P08659). Description: inhibition of purified Photinus pyralis luciferase – biochemical, luminescence, purified enzyme, 2006 set, primary screen (AID 1141).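 Further: cell-free assay with purified firefly luciferase at 100 ng per well in PBS; test concentration not given here.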 As to conditions: purified firefly luciferase, SteadyGlo luminescence, 30 min; higher = more signal, called active from +8 up or from −8 down.
Sequence of Luciferin 4-monooxygenase (Photinus pyralis) (P08659 whole entry, looked up): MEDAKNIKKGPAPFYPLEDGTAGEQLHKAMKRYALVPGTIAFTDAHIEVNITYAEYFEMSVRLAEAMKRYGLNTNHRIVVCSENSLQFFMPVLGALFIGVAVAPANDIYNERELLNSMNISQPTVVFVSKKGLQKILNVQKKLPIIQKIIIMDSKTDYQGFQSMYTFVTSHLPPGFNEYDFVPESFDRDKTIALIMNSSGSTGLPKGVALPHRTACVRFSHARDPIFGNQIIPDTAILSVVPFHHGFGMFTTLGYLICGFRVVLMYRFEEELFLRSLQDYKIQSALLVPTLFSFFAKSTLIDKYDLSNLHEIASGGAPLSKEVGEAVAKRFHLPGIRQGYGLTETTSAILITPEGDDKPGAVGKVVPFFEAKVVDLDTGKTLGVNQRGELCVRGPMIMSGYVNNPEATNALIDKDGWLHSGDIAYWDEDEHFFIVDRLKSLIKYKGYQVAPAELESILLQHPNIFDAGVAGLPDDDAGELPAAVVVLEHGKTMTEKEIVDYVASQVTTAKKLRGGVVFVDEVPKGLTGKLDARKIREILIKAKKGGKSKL

Sequence of Follistatin (Homo sapiens) (P19883 whole entry, looked up): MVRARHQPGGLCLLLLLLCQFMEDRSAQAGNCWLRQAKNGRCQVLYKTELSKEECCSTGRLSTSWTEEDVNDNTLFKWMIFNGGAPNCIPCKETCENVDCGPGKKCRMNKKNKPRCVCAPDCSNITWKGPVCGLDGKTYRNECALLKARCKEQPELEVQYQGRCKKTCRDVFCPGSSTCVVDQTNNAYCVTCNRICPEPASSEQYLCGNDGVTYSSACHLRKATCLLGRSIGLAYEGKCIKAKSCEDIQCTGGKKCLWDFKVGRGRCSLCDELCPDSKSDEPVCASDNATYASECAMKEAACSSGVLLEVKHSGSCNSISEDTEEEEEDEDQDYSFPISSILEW
Sequence of Fibroblast growth factor 2 (Homo sapiens) (P09038 whole entry, looked up): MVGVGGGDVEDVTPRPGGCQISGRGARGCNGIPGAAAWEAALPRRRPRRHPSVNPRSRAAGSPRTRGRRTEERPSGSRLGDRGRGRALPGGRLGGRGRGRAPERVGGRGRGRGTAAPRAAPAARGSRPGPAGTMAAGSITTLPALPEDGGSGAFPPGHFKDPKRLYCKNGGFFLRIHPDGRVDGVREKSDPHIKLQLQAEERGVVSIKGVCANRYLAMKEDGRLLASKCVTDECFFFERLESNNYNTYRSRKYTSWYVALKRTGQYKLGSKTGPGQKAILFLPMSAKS
Sequence of Concanavalin-A (Canavalia ensiformis) (P02866 whole entry, looked up): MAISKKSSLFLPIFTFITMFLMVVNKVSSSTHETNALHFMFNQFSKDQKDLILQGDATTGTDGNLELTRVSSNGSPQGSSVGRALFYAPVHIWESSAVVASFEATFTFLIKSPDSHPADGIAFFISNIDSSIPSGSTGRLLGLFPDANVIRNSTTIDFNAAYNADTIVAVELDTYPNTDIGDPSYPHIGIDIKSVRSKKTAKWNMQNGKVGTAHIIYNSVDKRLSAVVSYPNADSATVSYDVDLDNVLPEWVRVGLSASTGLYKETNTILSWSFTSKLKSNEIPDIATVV
Sequence of Albumin (Bos taurus) (P02769 whole entry, looked up): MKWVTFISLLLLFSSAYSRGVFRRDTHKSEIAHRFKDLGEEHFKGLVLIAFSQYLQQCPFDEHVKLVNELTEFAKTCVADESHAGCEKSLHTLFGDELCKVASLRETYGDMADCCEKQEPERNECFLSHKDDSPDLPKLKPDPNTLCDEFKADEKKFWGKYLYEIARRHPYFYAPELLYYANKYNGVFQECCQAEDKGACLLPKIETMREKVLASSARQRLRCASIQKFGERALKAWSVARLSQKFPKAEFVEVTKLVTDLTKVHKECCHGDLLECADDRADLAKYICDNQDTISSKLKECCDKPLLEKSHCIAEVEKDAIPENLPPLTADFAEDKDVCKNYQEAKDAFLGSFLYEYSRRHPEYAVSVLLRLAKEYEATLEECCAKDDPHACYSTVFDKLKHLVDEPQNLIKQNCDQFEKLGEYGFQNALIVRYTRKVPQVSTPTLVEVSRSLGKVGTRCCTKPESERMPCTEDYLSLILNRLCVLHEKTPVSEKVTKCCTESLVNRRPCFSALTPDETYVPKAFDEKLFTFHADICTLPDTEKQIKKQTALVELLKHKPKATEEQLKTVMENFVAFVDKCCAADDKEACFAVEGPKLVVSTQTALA
Sequence of Focal adhesion kinase 1 (Homo sapiens) (Q05397 whole entry, looked up): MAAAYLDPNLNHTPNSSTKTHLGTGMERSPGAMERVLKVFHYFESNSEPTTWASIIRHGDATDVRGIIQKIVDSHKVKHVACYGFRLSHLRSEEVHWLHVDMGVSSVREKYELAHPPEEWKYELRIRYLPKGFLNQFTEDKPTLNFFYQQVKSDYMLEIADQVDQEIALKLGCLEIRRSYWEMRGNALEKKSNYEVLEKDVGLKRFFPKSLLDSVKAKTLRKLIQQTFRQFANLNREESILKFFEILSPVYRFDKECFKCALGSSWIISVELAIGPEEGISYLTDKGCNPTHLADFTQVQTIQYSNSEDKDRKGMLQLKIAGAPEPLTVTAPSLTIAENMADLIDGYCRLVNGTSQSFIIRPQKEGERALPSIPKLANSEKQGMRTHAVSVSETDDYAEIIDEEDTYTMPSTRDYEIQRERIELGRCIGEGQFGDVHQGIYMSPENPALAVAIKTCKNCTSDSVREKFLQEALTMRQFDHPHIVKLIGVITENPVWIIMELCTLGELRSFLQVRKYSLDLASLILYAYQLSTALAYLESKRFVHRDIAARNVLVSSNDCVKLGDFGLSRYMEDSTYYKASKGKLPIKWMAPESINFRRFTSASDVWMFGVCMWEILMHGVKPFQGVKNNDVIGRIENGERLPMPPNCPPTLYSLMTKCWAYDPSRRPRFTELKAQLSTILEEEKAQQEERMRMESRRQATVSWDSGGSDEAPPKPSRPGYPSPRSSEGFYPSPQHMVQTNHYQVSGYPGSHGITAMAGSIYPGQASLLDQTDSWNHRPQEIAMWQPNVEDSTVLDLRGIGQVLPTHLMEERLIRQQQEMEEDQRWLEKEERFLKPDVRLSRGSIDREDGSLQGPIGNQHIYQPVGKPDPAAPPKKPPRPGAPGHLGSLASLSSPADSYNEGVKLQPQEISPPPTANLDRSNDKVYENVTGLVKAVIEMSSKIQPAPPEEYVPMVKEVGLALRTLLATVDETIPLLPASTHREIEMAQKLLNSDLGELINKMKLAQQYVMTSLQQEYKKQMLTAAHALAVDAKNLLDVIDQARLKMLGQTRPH

As to `C=CCC(OC(C)=O)[C@@H]1[C@@H](N(Cc2cccc3ccccc23)C(=O)c2cccc3ccccc23)c2cc(OCCCO)ccc2N1C(=O)c1ccc(-c2ccccc2)cc1` (stereo not given in full), the composite z-score was -0.0704 with Albumin (Bos taurus); 0.122 in assay [2]; -0.143 in [3]; 0.115 in assay [4]; 0.888 in [5]; -0.35 in [6]. Further, the composite z-score in the assay with Sam68 (KHDRBS1) is -0.159; in assay [7], 0.25; in [8] it was -0.132; in assay [9], -0.123; in assay [10], -0.14; in assay [11] it was 0.0614. The composite z-score was determined as 0.643 in assay [12]; 0.693 in [13]; 0.497 in assay [14]; 0.0548 with Lefty1; 0.0915 in assay [16]. The composite Z-score in [1] was -0.0014 (inactive). Moreover, the z-score in assay [15] was -0.338; in assay [17], 0.337 (inactive).
On to `COc1ccc([Si](C)(C)[C@H]2[C@H](CCO)O[C@@]3(C(=O)N(Cc4cccc(N5C(=O)COc6ccccc65)c4)c4ccccc43)[C@@H]2C)cc1`, for which the composite z-score is 0.336 in the assay with Albumin (Bos taurus); -0.0343 in assay [2]; 0.0425 in [3]; 0.338 in [4]; 0.317 in [5]; 0.232 in [6]. The composite z-score is 0.297 with Sam68 (KHDRBS1); 0.0083 in [7]; 0.567 in [8]; 0.354 in assay [9]; -0.0131 in assay [10]; -0.0804 in [11]. For the same compound, the composite z-score in [12] was 0.0563; in assay [13] it was 0.196; in assay [14], -0.032; in the assay on Lefty1, -0.236; in assay [16], 0.715. Also, in assay [1], the composite Z-score was 0.0953 (inactive). Further, the values for the z-score in [15] and in [17] were 1.17 and -1.17 (inactive), respectively.
Regarding `COC(=O)[C@@]1(Cc2ccccc2)[C@H]2c3cc(C(=O)N(C)C)n(CCc4ccc(O)c(OC)c4)c3C[C@H]2CN1C(=O)c1ccccc1`, the composite z-score turned out to be 0.374 with Albumin (Bos taurus); 0.742 in [2]; 0.401 in [3]; 0.126 in assay [4]; 0.316 in assay [5]; 0.638 in [6]. In addition, the composite z-score in the assay with Sam68 (KHDRBS1) is 0.169; in assay [7] it was 0.314; in assay [8], 0.151; in assay [9], 0.964; in assay [10], 0.88; in assay [11], 0.0098. In addition, the composite z-score in assay [12] amounted to 0.814; in assay [13], 0.168; in assay [14], 0.273; in the assay on Lefty1 it was 0.0511; in assay [16], 0.0048. Further, the composite Z-score in [1] was -0.372 (inactive). Also, the z-score was 0.153 in [15] and 0.554 (inactive) in assay [17].
Take `CC(CO)N1C(=O)[C@@H]2[C@H]3C(=O)OCC=C[C@H]3OC23C=CCN(C(C)(C)C)C(=O)[C@@H]13` (stereo not given in full): the composite z-score is -0.0964 in the assay with Albumin (Bos taurus); -0.242 in assay [2]; -0.125 in assay [3]; 0.852 in assay [4]; -0.856 in assay [5]; -0.604 in assay [6]. Also, the composite z-score was -1.05 in the assay with Sam68 (KHDRBS1); -0.508 in [7]; 0.251 in assay [8]; -1.15 in assay [9]; -0.833 in [10]; -0.367 in assay [11]. The composite z-score in assay [12] was -0.591; in assay [13], -0.187; in assay [14], -0.0701; in the assay with Lefty1, -0.114; in assay [16], -0.104. Moreover, in [1], the composite Z-score is 1.03 (inactive). The z-score is -0.28 in assay [15] and -0.069 (inactive) in assay [17].
`COC(=O)c1c(CC[C@@H](CO)NC(=O)N[C@H](Cn2cc(C3(O)CCCCC3)nn2)C(C)C)oc(C(C)=O)c1C(=O)OC`: the composite z-score with Albumin (Bos taurus) is -0.471; in [2], 0.0282; in assay [3] it was -0.0878; in assay [4], 0.209; in assay [5], 0.32; in assay [6], -0.0003. The composite z-score with Sam68 (KHDRBS1) is 1.14; in assay [7], 0.513; in assay [8], 1.16; in assay [9], 1.56; in assay [10], 0.737; in assay [11], -0.0722. Further, the composite z-score in [12] stood at 0.627; in [13] it was 1.23; in [14], 1.26; with Lefty1 it was 1.23; in [16] it was 0.947. The composite Z-score in assay [1] was 0.183 (inactive). Also, the z-score was 0.131 in [15] and -0.0595 (inactive) in assay [17].
